Reference: PubChem BioAssay AID624300 (Southern Research Specialized Biocontainment Screening …, 2012)
The campaign covered roughly 2,400 compounds. About 360 (15%) were called active. These entries were drawn from the full list. Potency and affinity values are given separately. Values without a mark were called inactive.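 Rule for the calls: active = viability falls under 70% at one or more tested concentrations, taken as toxicity; inactive = viability stays over 70% at every dose.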

Assay: viability loss in HeLa cells – cytotoxicity control for MgcRacGAP inhibitor project, dose response (AID 624300);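 note: 100% = median of untreated control wells on the same plate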
Settings: CellTiter-Glo luminescence, 24 h; series mostly up to 100 µM; viability: at the top concentration

In order of falling “viability” value:
1. COc1cc(/C=C/C(=O)OCC(=O)Nc2ccc3c(c2)OCCO3)ccc1O  115%
2. CC(=Nc1ccc(O)cc1)c1sc2ccccc2c1O  112%
3. O=C(Cc1coc2cc(O)ccc12)NNC(=O)c1ccc(Br)s1  111%
4. Oc1ccc(-c2csc(NCc3ccco3)n2)cc1  110%
5. O=C(NCCNCC(O)COc1ccc(O)cc1)N1CCOCC1 (stereo unspecified)  109%
6. CCOC1=C/C(=C/c2c(N)n3nc(S(=O)(=O)CC)sc3nc2=O)C=CC1=O  108%
7. Nc1c(Cl)ncnc1N/N=C/c1ccc(O)cc1  108%
8. COc1ccc(CCNCCN2CCOCC2)cc1  106%
9. Cc1c(C(=O)N/N=C/c2ccc(O)cc2)sc(=S)n1C  106%
10. COc1ccc(NCCC(O)c2ccc(Cl)cc2)cc1 (stereo unspecified)  106%
11. CN(c1ccccc1)c1ccc(/C=N/N2CCOCC2)cc1  106%
12. COc1cc(/C=N/NC(=O)C2(O)c3ccccc3-c3ccccc32)ccc1O  105%
13. c1coc(CSSCc2ccco2)c1  105%
14. COc1ccc(N2CCN(C(=O)c3ccc(Br)o3)CC2)cc1  105%
15. Nc1ccc(C(=O)N/N=C/c2ccc(N3CCOCC3)s2)cc1  105%
16. O=C(O)C1CCN(Cc2cnn(-c3ccccc3)c2-n2cccc2)CC1  104%
17. CC(C)COc1ccc(N)cc1OCC(C)C  104%
18. CC(=O)N1CCN(c2ccc(N)cc2)CC1  104%
19. Oc1ccc(N=Cc2cc(Br)c(N3CCOCC3)o2)cc1  103%
20. Nc1ccc(N2CCOCC2)c(Cl)c1  102%
21. Oc1cc(O)c2c(c1)O[C@H](c1ccc(O)c(O)c1)[C@H](O)C2  102%
22. CC(=O)c1c(Nc2ccc3c(c2)OCCO3)oc(C)cc1=O  102%
23. O=C(O)c1ccc(S(=O)(=O)c2ccc3c(c2)C(=O)N(NC(=O)c2cccnc2)C3=O)cc1  102%
24. O=C1C=CC(=O)N1c1ccc(Nc2ccccc2)cc1  101%
25. CCOc1cc(/C=N\NC(=O)CC(=O)NCCc2ccccc2)ccc1O  101%
26. C#CCOCCOCCOCCNc1nc(N2CCN(C(=O)[C@H](CCCCN)n3cc([C@@H](N)C(C)CC)nn3)CC2)nc(N2CCN(C(=O)[C@H](CCCCN)n3cc([C@@H](N)CC(C)C)nn3)CC2)n1 (stereo partly specified)  101%
27. COc1ccc(NC2CCCN(C(=O)COc3ccc(C(C)=O)cc3)C2)cc1 (stereo unspecified)  100%
28. S=c1[nH]nc(-c2ccncc2)n1/N=C/c1ccccc1  100%
29. COc1ccc(NCC(O)COc2ccc(C(C)(C)C)cc2)cc1 (stereo unspecified)  100%
30. COc1cccc(CN2CCN(Cc3cc(OC)c(OC)c(OC)c3)CC2)c1OC  100%
31. O=C1CC(SC(=S)C2CCCC2=O)C(=O)N1 (stereo unspecified)  100%
32. Oc1ccc(-c2csc(Nc3ncccn3)n2)cc1  100%
33. CCc1ccc(CNc2ccc(N3CCN(C(C)=O)CC3)cc2)cc1  99.8%
34. CC/C(=N\O)c1ccc(O)c(OC)c1  99.7%
35. CN(c1ccc(O)cc1)c1nc(-c2cccnc2)cs1  98.8%
36. CCOC(=O)c1c(OCC)[nH]c2c1cc(O)c1ccccc12  98.7%
37. CC(CN1CCN(Cc2ccccc2)CC1)c1ccccc1 (stereo unspecified)  98.4%
38. O=c1oc2cc(O)ccc2c2oc3cc(O)ccc3c12  98.3%
39. Oc1ccc(/C=N/NC(=S)Nc2cccnc2)c(O)c1  98.1%
40. Cc1nc(C/C(=N\N)c2ccc(O)cc2O)cs1  98%
41. Oc1ccc(/C=N/Nc2nccnc2Cl)c(O)c1  97.6%
42. CCc1nnc(NC(=O)CSCc2cc(=O)n3ccsc3n2)s1  97.5%
43. CN=c1scc(-c2ccco2)n1/N=C/c1ccc(O)c(O)c1  97.5%
44. C#CCOc1ccccc1CNC1CCN(Cc2ccccc2)CC1  97.2%
45. COc1cc(/C=N/NC(=O)CCNC(=O)c2ccccc2Cl)ccc1O  97.2%
46. Oc1ccc(/C=N/n2cc(-c3ccccc3)[nH]c2=S)cc1  97.2%
47. COc1ccc(OC(=O)c2cc(S(=O)(=O)N3CCCC3)ccc2Cl)cc1  97%
48. COc1cc(/C(C)=N/NC(=O)C(O)(c2ccccc2)c2ccccc2)ccc1O  96.5%
49. COc1ccc(N2CCN(C(=O)CCCn3c(=O)c4cccn4c4cccnc43)CC2)cc1  96%
50. Nc1cc2c([N+](=O)[O-])cccc2o1  95.3%
51. Cc1cc(C)cc(NC(=O)C(NCCN2CCOCC2)c2ccccc2)c1 (stereo unspecified)  94.9%
52. COc1cc(/C=N/NC(=O)c2ccc3c(c2)OCO3)ccc1O  94.8%
53. CN(C)/C=C/c1oc2ccc(O)cc2c1[N+](=O)[O-]  94.5%
54. COc1cc(N=Nc2ccc(C)cc2S(N)(=O)=O)c(C)cc1N  94.5%
55. CS(=O)(=O)c1ccc2c(c1)sc1nc(=O)c(/C=C3/C=CC(=O)C(O)=C3)c(N)n12  94.4%
56. Cc1ccc(N2CC(C(=O)Nc3ccc(N(C)C)cc3)CC2=O)cc1C (stereo unspecified)  94.4%
57. COc1cc(Sc2ccc(C)cc2)c(OC)cc1N  94.1%
58. COc1cc(/C=N/n2nnnc2N)ccc1O  93.9%
59. CC(C(=O)N(C)Cc1ccccc1)N1CCN(C/C=C/c2ccccc2)CC1 (stereo unspecified)  93.8%
60. CN=c1scc(C)n1/N=C/c1cc(Br)c(O)c(OC)c1  93.5%
61. O=C(Cn1c(C(=O)NCC2CCCO2)cc2sccc21)c1ccccc1 (stereo unspecified)  93.5%
62. O=C(Cn1c(C(=O)NCc2ccco2)cc2sccc21)c1ccccc1  93.1%
63. COc1ccccc1Nc1n[nH]c(=S)s1  92.9%
64. COc1ccc([C@H]2CN(c3ccc(OC)cc3)C(=O)[C@@H]2CC(=O)Nc2ccccc2)cc1  92.8%
65. COc1ccc(N)cc1NC(=O)CN1CCOCC1  92.2%
66. Cc1ccc(SCCN2CCN(Cc3ccccc3)CC2)cc1  92.2%
67. Cc1nonc1C(=O)N/N=C/c1ccc(O)c(O)c1  91.9%
68. Oc1ccc(-c2csc(Nc3cccnc3)n2)cc1  91%
69. CN=c1scc(-c2ccc(F)cc2)n1/N=C/c1ccc(O)c(O)c1  90.5%
70. Cc1cc(O)ccc1N/C=C1\CCCC1=O  90.5%
71. CCCCN(C)C(=O)C1CCN(Cc2ccc(OCc3ccccc3)cc2)CC1  90.2%
72. COC(=O)c1[nH]c2ccccc2c1NC(=O)Oc1ccccc1  88.4%
73. CCOc1cc(/C=N/Nc2ncnc(Cl)c2N)ccc1O  87%
74. O=[N+]([O-])c1ccc(C2CC(c3ccccc3)=Nc3ccccc3S2)cc1 (stereo unspecified)  85.2%
75. CN=c1scc(C)n1/N=C/c1ccc(O)cc1O  83.2%
76. COc1ccc(C=NNC(=O)c2cc(C)oc2C)cc1O  81%
